ROC1-CUL1 inh: inhibitors of human ROC1-CUL1 ubiquitin ligase activity. inhibition, % at 10 µM. in vitro K48 di-Ub FRET, acceptor:donor ratio, 45 min. hit rate 0.6% among 140,000; in the data active = inhibition above about 25%
Target sequence (P62877 whole entry, looked up): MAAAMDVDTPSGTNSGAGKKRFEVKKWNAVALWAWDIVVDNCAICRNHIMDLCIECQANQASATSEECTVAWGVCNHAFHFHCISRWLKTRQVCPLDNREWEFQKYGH
Target sequence (Q13616 whole entry, looked up): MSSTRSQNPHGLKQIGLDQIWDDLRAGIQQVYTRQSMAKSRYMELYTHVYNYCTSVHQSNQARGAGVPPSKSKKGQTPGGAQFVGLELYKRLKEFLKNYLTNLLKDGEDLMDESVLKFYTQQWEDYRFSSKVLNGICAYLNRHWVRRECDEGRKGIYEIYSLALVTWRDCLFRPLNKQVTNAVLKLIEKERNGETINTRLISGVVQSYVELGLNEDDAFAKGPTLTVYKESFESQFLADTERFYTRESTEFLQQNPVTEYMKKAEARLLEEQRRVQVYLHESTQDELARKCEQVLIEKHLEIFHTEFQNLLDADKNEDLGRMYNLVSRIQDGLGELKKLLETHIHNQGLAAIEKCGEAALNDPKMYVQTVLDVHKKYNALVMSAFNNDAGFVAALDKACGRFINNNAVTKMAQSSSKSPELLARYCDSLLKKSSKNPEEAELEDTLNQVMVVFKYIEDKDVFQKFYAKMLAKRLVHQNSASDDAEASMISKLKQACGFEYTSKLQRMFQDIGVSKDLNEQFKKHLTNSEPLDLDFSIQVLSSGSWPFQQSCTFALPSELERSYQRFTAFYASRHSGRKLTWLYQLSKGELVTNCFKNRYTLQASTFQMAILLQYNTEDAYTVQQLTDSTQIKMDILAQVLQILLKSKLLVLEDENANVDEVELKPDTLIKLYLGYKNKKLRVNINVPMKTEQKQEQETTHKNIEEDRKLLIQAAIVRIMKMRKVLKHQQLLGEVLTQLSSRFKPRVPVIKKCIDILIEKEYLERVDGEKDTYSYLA
Active calls of the source: *. This excerpt belongs to a sample that is enriched for hits.

SMILES	ROC1-CUL1 inh
O=C1NC(=S)N(c2ccc(Cl)cc2)C(=O)/C1=C\c1ccc(-c2cccc(C(=O)O)c2)o1	100*
Cc1cccc(NC(=O)CN2C(=O)N=C(Cc3ccc(-c4cccc(C(=O)O)c4)o3)C2=O)c1	10
COC(=O)c1c(C)sc(-c2c(-c3cccc(Cl)c3)[nH]c3c2c(=O)[nH]c(=O)n3C)c1O	28*
COc1ccc(C(=O)N2N=C(C)CC2(O)C(F)(F)F)cc1COc1ccc(Cl)c(C)c1 (centres undefined)	8
Cc1c(Br)ccc(NC(=O)CN2CCOCC2)c1C	3
O=C(CCc1ccccn1)NCc1cccnc1Oc1ccccc1F	4
O=C1NN(c2ccc(Cl)cc2)C(=O)/C1=C/c1ccc(Cl)cc1	46*
Cc1cccc2c(C(=O)O)cc(-c3ccc(-c4ccccc4)cc3)nc12	-4
Nc1c(C(=O)Nc2ccccc2C(=O)O)sc2nc3c(cc12)CCCCC3	35*
COc1ccc(C=C2C(=O)c3ccccc3C2=O)cc1O	-2
Nc1nc(-c2cccc(Br)c2)cs1	5
CCOc1cc(/C=C2/C(=O)NN(c3ccc(I)cc3)C2=O)cc(Br)c1OC(C)=O	66*
CC(Oc1ccccc1)C(=O)Nc1nc2ccccc2s1 (centres undefined)	3
COC1=CC(=Cc2c(N)n3nc(-c4ccccc4Cl)sc3nc2=O)C=CC1=O	60*
CCOc1cc(/C=C2/SC(=Nc3ccc4ccccc4c3)NC2=O)cc(Cl)c1OCC(=O)O	99*
COc1cc(/C=C2/C(=N)N3N=C(c4ccco4)SC3=NC2=O)cc(OC)c1OC	18
CCOc1ccccc1NC(=O)CSc1nc2sc3c(c2c(=O)n1C)CCC(C)C3 (centres undefined)	-4
Cc1c(C(=O)O)ccc2c1N[C@@H](c1ccc(F)cc1)[C@H]1CC=C[C@@H]21	76*
O=S1C(Cl)=C(c2ccc(Cl)cc2)c2ccc(Cl)cc21 (centres undefined)	6
CCOc1cc(C)ccc1S(=O)(=O)N1CCOCC1	-5
CCc1ncc(CN2CCC3(CCCN(Cc4cccc(OC)c4)C3=O)C2)cn1 (centres undefined)	-5
O=S1(=O)CC(Br)C2CCCCC21 (centres undefined)	2
C1=C(c2ccc(-c3ccccc3)cc2)N2C(=NN=C(c3ccccc3)C2c2ccccc2)S1 (centres undefined)	-18
O=C(Nc1ccc(S(=O)(=O)Nc2ccc(Cl)nn2)cc1)c1ccc(COc2cc(Cl)ccc2Cl)o1	35*
N#Cc1c(-c2ccccc2)cc(-c2ccccc2)nc1SCCN1CCOCC1	100*
SMILES	ROC1-CUL1 inh
O=C1NN(c2ccc(Cl)cc2)C(=O)/C1=C/c1ccc(O)cc1O	-4
COCCCNC(=O)Cn1cc(C(=O)OC)c2ccccc21	0
COc1cc(CNc2ccc(O)cc2)cc(Cl)c1OCc1ccc(Cl)cc1	0
COc1ccc(-c2cnnc(NC3CCc4ccccc43)n2)cc1 (centres undefined)	7
O=C1CC(CSCc2ccc(Cl)cc2)=NC(=O)N1	5
COC(=O)C1C(=N)OC2=C(C(=O)CCC2)C1c1cccnc1 (centres undefined)	4
O=C(OC(Cn1ccnc1)c1ccccc1)c1ccc(Cl)cc1Cl (centres undefined)	2
CCOc1ccc(NC(=S)Nc2ccc3nsnc3c2)cc1	51*
CCOc1ccc(C(c2c(C)[nH]n(-c3ccccc3)c2=O)c2c(C)[nH]n(-c3ccccc3)c2=O)cc1OC	8
COc1cc(NS(=O)(=O)c2ccc(NC(=O)Nc3cccc(Cl)c3)cc2)nc(OC)n1	-5
CN=C(Nc1cc(Cl)cc(Cl)c1)SC1CC(=O)N(c2ccc(Cl)cc2)C1=O (centres undefined)	-8
CCc1ccccc1N=C1S/C(=C\c2cc(Br)ccc2OCC(=O)O)C(=O)N1c1ccccc1CC	0
COc1ccc(S(=O)(=O)Nc2ccc(-c3cn4ccsc4n3)cc2)cc1	97*
CC(C)Oc1ccc(C(=O)C2C(=O)C(=O)N(c3ccccn3)C2c2ccc(Cl)cc2)cc1 (centres undefined)	-4
N#C/C(=C\c1ccc(F)cc1)S(=O)(=O)c1ccccc1	9
COc1cc2c(c(OC)c1)C(=O)C2	3
CCCCC1(C)OC(=O)C(=Cc2ccc3c(c2)OCO3)C(=O)O1 (centres undefined)	-5
COc1ccc(-c2nc3n(n2)C(c2ccccc2OC)C(C(=O)Nc2cccnc2)C(C)=N3)cc1 (centres undefined)	2
O=c1/c(=C\c2ccc(F)cc2)sc2n1C(c1ccc(Cl)cc1Cl)C1=C(N=2)c2ccccc2CC1 (centres undefined)	-5
CC12CCC(C(=O)Nc3ccc(Cl)cc3Cl)(OC1=O)C2(C)C (centres undefined)	4
Cc1ccccc1N1C(=O)C(=Cc2ccc(N(C)C)cc2)C(=O)N(c2ccccc2C)C1=O	-4
N#Cc1cccc(Oc2ccc(Br)cc2)c1C#N	0
Cc1cccc(N2C(=O)/C(=C/c3cccn3-c3cccc(C(=O)O)c3)C(=O)NC2=S)c1	15
COC(=O)C12C3C4CC(C5C4C51N)C32 (centres undefined)	4
CN=C1CC=CC=C(C(=O)/C=C/c2c(Cl)cccc2Cl)C1=O	23
SMILES	ROC1-CUL1 inh
CCOc1cc(C(c2c(C)[nH][nH]c2=O)c2c(C)[nH][nH]c2=O)cc(I)c1OC	-8
Cc1ccc(NS(=O)(=O)c2ccc(NC(=O)c3ccc(Cl)cc3Cl)cc2)c(C)c1	5
O=c1/c(=C/c2ccccc2OCc2ccccc2Cl)sc2n1C(c1cccs1)C1=C(N=2)c2ccccc2CC1 (centres undefined)	1
CCOc1cc(/C=C2\C(=O)NN(c3ccccc3)C2=O)ccc1OCc1c(F)cccc1Cl	-7
Cc1ccc(C(=O)O)cc1-c1ccc(/C=C2\SC(=O)N(Cc3ccc(F)cc3)C2=O)o1	-5
COc1ccc(C2C3=C(N=c4s/c(=C/c5ccc(C(C)C)cc5)c(=O)n42)c2ccccc2CC3)cc1 (centres undefined)	3
COC(=O)c1c(C)sc(-c2c(-c3ccc4c(c3)OCCO4)[nH]c3c2c(=O)n(C)c(=O)n3C)c1O	13
COc1ccc(C(=O)Oc2ccc(/C=c3/sc4n(c3=O)C(c3ccccc3Cl)C3=C(N=4)c4ccccc4CC3)cc2)cc1 (centres undefined)	-9
COC(=O)c1ccccc1-c1cc(C)cc2c1OC(CNC(=O)c1nc3ncccn3n1)C2 (centres undefined)	1
S=c1[nH]nc(-c2ccncc2)n1/N=C/c1cccs1	7
Cc1oc2c(O)c(O)ccc2c(=O)c1Oc1ccc(F)cc1	56*
O=C1/C(=C\c2cnn(-c3ccccc3)c2)CCC/C1=C/c1cnn(-c2ccccc2)c1	2
O=C(O)c1ccccc1-c1c2cc(Cl)c(=O)cc-2oc2c1CC(Cl)C(O)=C2 (centres undefined)	129*
Cc1ccc(N2C(=O)/C(=C\c3ccc(-c4ccc(Cl)c(C(=O)O)c4)o3)C(=O)NC2=S)cc1	63*
C=CCn1c(=O)c2c(nc3n(-c4ccc(C)cc4)c(C)cn23)n(C)c1=O	1
Clc1ccc(-c2nnc(SCc3ccccc3)o2)c(Cl)c1	-2
COc1ccc(/C=C2\C(=O)NN(c3cccc(Cl)c3)C2=O)cc1	8
CCOC(=O)c1sc(N2C(=O)C=CC2=O)c(C#N)c1C	72*
C=CCOc1ccc(Br)cc1/C=C1\SC(=N)N(c2ccc(F)cc2)C1=O	4
C=C(C)COc1ccc(NC(=O)Nc2ccccc2)cc1	5
CC(CN)Oc1ccc(Cl)cc1Cl (centres undefined)	0
C#CCNC(=O)C[n+]1c2ccccc2n2nc3c(cc21)c1cccc2cccc3c21	0

Compound activity from PubChem BioAssay.
